LmPK inh: LmPK (Leishmania mexicana) enzyme inhibition. Q27686. purified LmPK, Kinase-Glo ATP luminescence, 1 h. Potency, µM (highest dose often 57.5 µM), for the others: at the top dose activity change, negative = inhibition, most hits filed as inhibitors. 290,000 tested, 0.37% active. AID 1721; further: on the % scale 0 is the no-effect control and ±100 the full control effect
Target sequence (Q27686 whole entry, looked up): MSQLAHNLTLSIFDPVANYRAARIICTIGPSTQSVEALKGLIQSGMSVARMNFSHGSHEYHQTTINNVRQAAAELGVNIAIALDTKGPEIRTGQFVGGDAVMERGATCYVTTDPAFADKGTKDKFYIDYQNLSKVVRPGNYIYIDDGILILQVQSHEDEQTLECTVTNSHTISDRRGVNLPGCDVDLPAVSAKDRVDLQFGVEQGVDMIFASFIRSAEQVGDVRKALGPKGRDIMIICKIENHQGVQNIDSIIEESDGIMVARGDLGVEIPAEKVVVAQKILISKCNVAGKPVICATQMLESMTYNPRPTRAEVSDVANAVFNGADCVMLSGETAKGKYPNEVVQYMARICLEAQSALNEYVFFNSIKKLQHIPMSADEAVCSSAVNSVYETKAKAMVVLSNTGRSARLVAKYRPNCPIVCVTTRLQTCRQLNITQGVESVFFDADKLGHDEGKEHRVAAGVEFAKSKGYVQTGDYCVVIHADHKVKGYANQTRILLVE
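Screened at intermediate enzyme activity to detect both inhibitors and activators: LmPK at 0.1 nM, with a 0.5 nM enzyme column as activation reference. PEP 0.5 mM, ADP 0.1 mM; ATP detected by luminescence after 1 h.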
NS1 function inh: blocks influenza NS1 protein function | Potency, µM (doses to about 46.1 µM), for the others: top-dose activity, positive = more growth | 270,000 tested, 0.4% active; calls by dose curve; further: actives are rising curves; nearly all actives have a fitted effect of over 50% in size
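A cell-based growth assay was used: compounds that relieve NS1-induced slow growth of budding yeast raise OD600. Assay medium was yeast nitrogen base with ammonium sulphate and -URA supplement, pH 6.0, with 2% galactose.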
RE007 growth inh: less growth of the S. pombe RE007 Vpr strain; S. pombe RE007 Vpr strain, BacTiter-Glo ATP luminescence, 24 h; Potency, µM (doses to about 92.2 µM), for the others: at the highest dose activity change, negative = less growth, actives largely listed as inhibitors; 360,000 tested, 0.21% active; active means well fitted falling curve with a large enough effect; inconclusive means small, poorly fitted or top-dose-only effect; inactive means no such curve, though single readings can be large or run the other way; further: on the % scale 0 is the no-effect control and ±100 the full control effect; nearly all actives have a fitted effect of over 50% in size
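Fission yeast strain RE007, carrying one chromosomally integrated HIV-1 vpr copy, was seeded at OD 0.01 in PMG+AL medium with 23 nL pinned compound. After 24 h at 30 °C and 99% humidity, viability was read by BacTiter-Glo luminescence.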
Sm TGR block: S. mansoni TGR enzyme inhibition; Q962Y6; purified TGR, DTNB reduction, TNB absorbance 405 nm; Potency, µM (highest dose often 114 µM), for inactives: at the highest dose activity change, negative = inhibition, actives largely listed as inhibitors; 360,000 tested, 3% active; AID 485364; further: on the % scale 0 is the no-effect control and ±100 the full control effect; nearly all actives have a fitted effect of over 60% in size
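TGR 20 nM + NADPH 100 uM (dispensed conc.), cpd preinc 15 min RT; start with NADPH (500 uM addition) then DTNB (15 mM addition). Kinetic TNB absorbance, 405 nm filter. Four-parameter Hill fit across titration.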
SARS PLP yeast: inhibitors of SARS-CoV papain-like protease in yeast | S. cerevisiae expressing SARS-CoV PLpro, growth rescue | Potency, µM (series often up to 32.9 µM), for inactives: at the highest dose activity, positive = growth rescue, most hits filed as activators | 330,000 tested, 0.19% active | AID 485353; calls by dose curve; further: 0% is about no effect; nearly all actives have a fitted effect of over 55% in size
Tb PYK inh: T. brucei pyruvate kinase inhibition. TbPYK enzyme, Kinase-Glo Plus ATP luminescence, 45 min. Potency, µM (series often up to 76.8 µM), for inactives: top-dose activity, negative = inhibition, most hits filed as inhibitors. 410,000 tested, 0.12% active. AID 624173; further: on the % scale 0 is the no-effect control and ±100 the full control effect; nearly all actives have a fitted effect of over 50% in size
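Screened from lowest to highest concentration, compounds were pinned into TbPYK/substrate mixtures, and ADP (130 uM final) was added. Plates sat at room temperature for 45 min prior to Kinase-Glo Plus detection by luminescence.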
* hit, by the source's call; ? = inconclusive; nt = no result shown; [ ] = dose if it differs, or a comment. In the library only some 3.3% were active in any assay of this set; here they are far more common. Unless noted, the call rests on the fitted dose curve; in most records, active means well fitted curve in the direction sought with a large enough effect; inconclusive means small, poorly fitted or top-dose-only effect, or another doubt; inactive means no such curve, though single readings can be large; an effect the other way counts as inactive or inconclusive. Potency means the concentration at half of the fitted maximal effect.

SMILES | LmPK inh | NS1 function inh | RE007 growth inh | Sm TGR block | SARS PLP yeast | Tb PYK inh
COC1(OC)N=C(N)C2(C#N)C(c3ccc(F)cc3)C12C#N (configuration not stated) | -7% | -2% | -1% | -15% | 7% | -20%
Fc1ccc(CSc2nc3ccccc3[nH]2)c2ccccc12 | 0% | -49% | 13µM* | 12% | -44% | 2%
COc1cccc(C(=O)NC2C(=O)N3C(C(=O)O)=C(COC(C)=O)CSC23)c1 (configuration not stated) | nt | nt | 1% | 13µM* | -3% | -3%
C=CCN(CC=C)c1nc2ccccc2nc1C(C#N)C(=O)OC(C)C (configuration not stated) | 1% | -17% | -25% | 28µM* | -27% | -5%
O=C(O)CCc1nc2ccccc2n(CCc2ccccc2)c1=O | -1% | -2% | 10% | 40µM* | 3% | 0%
C[C@]12C[C@H](O)C3[C@@H](CCC4=CC(=O)CC[C@@]43C)[C@@H]1CC[C@@H]2C(=O)CO (some centres not stated) | nt | -5% | nt | nt | nt | nt
CCCCCN(C(=O)NC(=O)Nc1ccc(C)cc1C)S(C)(=O)=O | 10% | nt | -2% | 6% | -2% | 0%
COc1ccccc1C1C=C(c2ccc(Cl)cc2)Nc2nc(NS(C)(=O)=O)nn21 (configuration not stated) | 1% | -2% | nt | 40µM* | -8% | nt
CN(C)c1ccc(C(C[N+](=O)[O-])c2c(N)n(C)c(=O)n(C)c2=O)c(F)c1C#N (configuration not stated) | -4% | -92% | ? | -3% | -11% | -5%
O=C1/C(=C/C=C/c2ccccc2)Oc2c1ccc(O)c2CN1CCN(CCO)CC1 | -6% | 19% | -18% | 40µM* | 2% | 1%
Cc1nc(SCc2cc(=O)c3cccc(F)c3[nH]2)n[nH]1 | nt | nt | nt | 0% | nt | 0%
CCCCCCCCCCCCCCCCCC(=O)[O][Al] | nt | nt | nt | nt | nt | 0%
Cc1ccc(NC(=O)c2oc3ccc(S(=O)(=O)N4CCC5(CC4)OCCO5)cc3c2C)cc1Cl | nt | nt | nt | -14% | nt | 1%
CC(=O)N(CC(O)CO)c1c(I)c(C(=O)NCCO)c(I)c(C(=O)NCC(O)CO)c1I (configuration not stated) | nt | nt | nt | nt | nt | 1%
CCCCOc1ccc(C(=O)CCN2CCCCC2)cc1 | 2% | -43% | ? | 0.32µM* | -49% | -16%
COc1ccc(-n2c(=O)cc(N3CCc4ccccc43)[nH]c2=O)cc1 | 4% | -1% | 1% | 1% | -16% | 7%
ClCc1nnc(-c2ccccc2)o1 | -1% | 4% | 3% | 50µM* | -2% | 4%
c1c2c(cc3sc(N4CCOCC4)nc13)OCO2 | 16µM* | -58% | ? | 17% | -7% | ?
CN1C(=O)N(C)C(=O)C2(Cc3cc(N)ccc3N3CCN(c4ccccc4F)CC32)C1=O (configuration not stated) | 3% | -2% | nt | ? | -6% | nt
O=C(C[n+]1cc(Br)cc(Br)c1)c1ccc(-c2ccccc2)cc1 | -1% | 0% | -11% | 0% | 16% | -3%
Cc1ccccc1Nc1c2c(nc3nncn13)CCC2 | nt | nt | nt | ? | nt | 0%
COc1cc(CN2CCN(Cc3ccc4cc(F)ccc4n3)CC2CCO)cc(OC)c1 (configuration not stated) | 4% | 7% | -3% | 40µM* | 2% | 2%
CS(=O)(=O)N1CCC2(CCCN(Cc3cc(C(F)(F)F)cc(C(F)(F)F)c3)C2)CC1 | nt | nt | nt | nt | nt | 2%
O=C(O)C1C2C=CC(O2)C1C(=O)Nc1ccc2c(c1)OCCO2 (configuration not stated) | -2% | 7% | nt | 35µM* | -12% | nt
Oc1ccc2ccccc2c1C=NC1CCCCC1 | 2% | nt | -26% | 40µM* | -6% | 29%
CS(=O)(=O)Nc1ccc(C2=NN(S(=O)(=O)c3ccc(F)cc3)C(c3ccco3)C2)cc1 (configuration not stated) | -1% | nt | -1% | 14µM* | 4% | -5%
